From PubChem
HEK293 tox: kills HEK 293 cells; HEK 293 viability, ATP luminescence (CellTiter-Glo), 48-72 h; Potency, µM (series often up to 115 µM), inactives show at the highest dose activity change, negative = cytotoxicity, hits mostly inhibitors; 94,000 compounds, 6.6% hits; AID 1345083; further: on the % scale 0 is the no-effect control and ±100 the full control effect; nearly all actives have a fitted effect of over 60% in size
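CellTiter-Glo luminescence (cellular ATP) was read after 48 or 72 hr of compound exposure at 37 degree Celsius. Cells were HEK 293 plated at 250 cells/well.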
FLuc inh-1: blocks purified firefly luciferase enzyme activity; 76,000 compounds, 2.5% hits; purified P. pyralis luciferase, luminescence, biochemical; Potency, µM (series often up to 115 µM), most hits filed as inhibitors; P08659; further: on the % scale 0 is the no-effect control and ±100 the full control effect; nearly all actives have a fitted effect of over 65% in size
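Purified 10nM P. pyralis luciferase with 10uM D-luciferin and 10uM ATP in 50mM Tris acetate pH 7.5, 10mM Mg acetate, 0.01% Tween-20, 0.05% BSA. qHTS titration; luminescence read by CCD imager.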
hNpr1 antagonist: antagonists of human natriuretic peptide receptor Npr1 | P16066 | HEK293 hNpr1 GloSensor cGMP, ANP-stimulated luminescence | Potency, µM (highest dose often 46.3 µM), inactives show top-dose activity change, negative = inhibition, most hits filed as inhibitors | 76,000 compounds, 1.6% hits; calls by dose curve; further: on the % scale 0 is the no-effect control and ±100 the full control effect; nearly all actives have a fitted effect of over 60% in size
Target sequence (P16066 whole entry, looked up): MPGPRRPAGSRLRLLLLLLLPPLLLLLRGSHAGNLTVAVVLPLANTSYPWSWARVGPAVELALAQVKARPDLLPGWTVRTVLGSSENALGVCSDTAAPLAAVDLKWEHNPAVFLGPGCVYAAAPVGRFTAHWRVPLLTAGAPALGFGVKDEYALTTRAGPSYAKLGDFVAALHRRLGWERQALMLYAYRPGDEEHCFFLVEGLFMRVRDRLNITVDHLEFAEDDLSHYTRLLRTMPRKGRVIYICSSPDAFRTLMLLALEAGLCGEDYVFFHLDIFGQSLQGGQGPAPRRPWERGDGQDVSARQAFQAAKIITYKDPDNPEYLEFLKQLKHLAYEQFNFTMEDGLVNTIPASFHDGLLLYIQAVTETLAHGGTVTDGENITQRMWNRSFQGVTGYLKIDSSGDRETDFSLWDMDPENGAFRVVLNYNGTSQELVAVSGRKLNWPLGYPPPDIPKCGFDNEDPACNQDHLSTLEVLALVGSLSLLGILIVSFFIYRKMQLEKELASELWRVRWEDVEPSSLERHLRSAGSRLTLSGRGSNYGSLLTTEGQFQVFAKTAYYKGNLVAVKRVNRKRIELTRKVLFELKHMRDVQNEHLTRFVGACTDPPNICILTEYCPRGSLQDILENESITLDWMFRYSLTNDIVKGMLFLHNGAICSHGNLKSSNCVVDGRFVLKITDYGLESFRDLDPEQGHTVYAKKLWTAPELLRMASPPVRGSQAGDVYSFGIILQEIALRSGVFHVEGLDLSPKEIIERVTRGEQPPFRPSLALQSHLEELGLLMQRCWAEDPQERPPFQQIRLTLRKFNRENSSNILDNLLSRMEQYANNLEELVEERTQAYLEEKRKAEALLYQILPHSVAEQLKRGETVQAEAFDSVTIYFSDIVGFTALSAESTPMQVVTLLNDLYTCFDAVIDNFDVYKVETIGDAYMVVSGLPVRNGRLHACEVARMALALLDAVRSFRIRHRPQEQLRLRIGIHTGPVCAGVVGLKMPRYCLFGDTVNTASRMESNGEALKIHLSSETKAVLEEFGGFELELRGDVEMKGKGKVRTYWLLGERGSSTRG
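Compound pre-incubated 30 min at room temperature on GloSensor-loaded HEK293 cells stably carrying hNpr1 and the pGS-40F cGMP biosensor. Stimulation uses hNppA at 0.1 nM final; luminescence is taken at baseline and 20 min post-agonist.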
GPT2 inh: inhibitors of human GPT2 alanine aminotransferase | Recombinant GPT2, coupled pyruvate oxidase/HRP Amplex Red fluorescence | 100,000 compounds, 0.25% hits | Potency, µM (doses to about 57.7 µM), for the others: at the highest dose activity change, negative = inhibition, usual class: inhibitors; further: on the % scale 0 is the no-effect control and ±100 the full control effect; nearly all actives have a fitted effect of over 60% in size
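Fluorescence of coupled pyruvate oxidase/HRP/Amplex Red system (50uM Amplex, 30 min, dark) reports pyruvate formed by GPT2. Enzyme reaction: 10ng/uL GPT2, 2mM L-alanine, 250uM a-KG, 30 min room temperature, pH 7.5; 50uM AOA control.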
3T3 cytotox: kills NIH 3T3 cells; NIH 3T3 viability, CellTiter-Glo ATP luminescence, 48-72 h; 94,000 compounds, 4.3% hits; Potency, µM (doses to about 96.7 µM), inactives show at the highest dose activity change, negative = cytotoxicity, usual class: inhibitors; further: on the % scale 0 is the no-effect control and ±100 the full control effect; nearly all actives have a fitted effect of over 55% in size
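First NIH 3T3 cells are plated at 400 cells/well; next compound is pinned in; then plates incubate 48 or 72 hr at 37 °C; finally CellTiter-Glo is added and luminescence read after 10 min.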
FLuc SDR -ATP: firefly luciferase binding stabilization, ATP absent | shares compounds with FLuc inh-1 | Purified FLuc-C-HiBiT, Nano-Glo HiBiT luminescence, no ATP | Potency, µM (series often up to 32.7 µM), without a hit: at the top dose activation (signal gain), hits mostly activators | 1,300 compounds, 7.8% hits | AID 1963318; further: nearly all actives have a fitted effect of over 55% in size
FLuc SDR ATP: firefly luciferase binding stabilization, ATP added | Potency, µM (series often up to 32.7 µM), for inactives: at the top dose activation (gain of signal), actives largely listed as activators | shares compounds with FLuc inh-1 | 1,300 compounds, 8.7% hits | purified FLuc-C-HiBiT + ATP, HiBiT complementation luminescence;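 further: signal reports ligand binding via conformational change of the enzyme rather than luciferase catalysis; % of control where 0% means no effect; nearly all actives have a fitted effect of over 55% in size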
FLuc inh-2: inhibitors of firefly luciferase enzymatic activity | Potency, µM (highest dose often 32.7 µM), without a hit: at the top dose activity change, negative = inhibition, actives largely listed as inhibitors | 1,300 compounds, 42% hits | shares compounds with FLuc inh-1 | purified FLuc-C-HiBiT enzyme, luciferin luminescence; further: on the % scale 0 is the no-effect control and ±100 the full control effect; nearly all actives have a fitted effect of over 70% in size
* marks the source's active call; other numbers are inactive results; i = inactive; ? = inconclusive; / = no result shown; [ ] = remark or other dose. Compounds with a hit are over-represented: about 10% of the library has one in this group of screens. Unless noted, the call rests on the fitted dose curve; in most records, active means well fitted curve in the direction sought with a large enough effect; inconclusive means small, poorly fitted or top-dose-only effect, or another doubt; inactive means no such curve, though single readings can be large; an effect the other way counts as inactive or inconclusive. Potency means the concentration at half of the fitted maximal effect.

SMILES	HEK293 tox	FLuc inh-1	hNpr1 antagonist	GPT2 inh	3T3 cytotox	FLuc SDR -ATP	FLuc SDR ATP	FLuc inh-2
CCC(=O)N1CCN(C(=O)N2CC3CC(C2)[C@H]2CCCC(=O)N2C3)CC1 (stereo partly specified)	14%	i	1%	i	i	/	/	/
CC[n+]1c(/C=C/N(C)c2ccccc2)n(-c2ccccc2)c2ccc(-c3nc4ccccc4s3)cc21	/	/	/	/	/	9%	7%	?
Cc1c(CCNC(=O)c2ccc(Br)o2)sc2nc(-c3ccc(Cl)cc3)nn12	/	/	/	/	/	19%	11%	?
CCN1CCN(CCNC(=O)c2cccc3c2CCN3C(=O)Nc2ccc(C)cc2)CC1	?	2µM*	?	-1%	?	?	1.6µM*	1.1µM*
COC(=O)c1cccc(-c2noc(-c3ccccc3F)n2)c1	/	/	/	/	/	22%	18%	?
Fc1ccc(Cc2cn3cc(-c4ccc(Cl)cc4)nc3s2)cc1	/	/	/	/	/	16%	14%	?
CCc1ccc(C(=O)Nc2ccc3c(N4CCOCC4)ncnc3c2)cc1	?	10µM*	2%	-6%	8.9µM*	?	?	7.9µM*
CC(=O)N1CCNc2cc(-c3ccccc3F)ncc2C1	/	/	/	/	/	15%[65.7 µM]	12%[65.7 µM]	?
CCCN(C)c1nccnc1OC1CCN(C(=O)c2ccncc2)C1 (stereo unspecified)	-15%	i	2%	-12%	-6%	/	/	/
Cc1cn2nc(C(=O)Nc3ccc(C(=O)NCCc4cccs4)cc3)cc2c(=O)[nH]1	16%	4.5µM*	-6%	i	5%	?	?	8.8µM*
CC(C)(Oc1nn(CC2CC2)c2ccc(CN3CCCC3)cc12)C(=O)NC1CCOCC1	/	/	/	/	/	12%[49.3 µM]	10%[49.3 µM]	-3%[49.3 µM]
O=C(Nc1ccc2c(N3CCCCC3)ncnc2c1)c1ccsc1	?	?	-17%	?	?	/	/	/
Cc1ccc(NC(=O)Nc2ccc(C)n(CC(=O)NC(C)c3cccnc3)c2=O)cc1 (stereo unspecified)	?	1.1µM*	-15%	i	-21%	7µM*	?	1.6µM*
O=C1c2cnc(-c3ccccc3)nc2OCCN1Cc1ccccc1	?	11µM*	-11%[70.6 µM]	1%[88.5 µM]	?	15%[49.3 µM]	10%[49.3 µM]	-20%[49.3 µM]
C#CCNC(=O)c1nc(-c2cccnc2)c2cnccn12	?	i	13%[70.6 µM]	i	-22%[138 µM]	/	/	/
CN(C)c1ccc(-c2nc3ccccn3c2Nc2ccc3c(c2)OCCO3)cc1	/	/	/	/	/	19%	13%	11µM*
O=C1c2cnc(-c3ccsc3)nc2OCCN1CC1CC1	?	?	-12%[70.6 µM]	?	-17%[138 µM]	/	/	/
COc1cc(CN2CCC(C)(NC(C)=O)CC2)cc(-c2ccc3[nH]ncc3c2)c1	?	i	-27%[70.6 µM]	3%[88.5 µM]	?	/	/	/
O=c1c2nc(N3CCC(c4ccccc4)CC3)ccc2ncn1C1CC1	89µM*	1.4µM*	?	-2%[88.5 µM]	?	20µM*	?	3.6µM*
CCc1ccccc1NC(=O)c1nnn(-c2ccc(F)cc2)c1C	/	/	/	/	/	30%	19%	?
O=C(O)c1cccc2c1CCN2C(=O)c1ccc(F)cc1	-29%	1.3µM*	?	-8%	?	21%	1.2µM*	1.8µM*
